“And” between values parts separate entries of the source, which are not always exact repeats. Identical values can stand only once. Records with an inconclusive call do not appear. More than one record can exist for a structure, and the calls need not agree. The source made the active and inactive calls. The calls were made as follows: active = hit-call score of the fitted dose curve at least 0.9, where 1 is the maximum; inconclusive = response in the unintended direction; inactive = score below 0.9.
Experiments:
[1] = molecular target: Androgen Receptor/SRC-1 Co-activator, AR (gene 367) (UniProt P10275); experiment: OT_AR_ARSRC1_0960: Odyssey Thera (OT) 16-hour HEK293T Protein-Complementation Assay for Androgen Receptor/SRC-1 Co-activator (AID 2283353);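 also: actives raise the signal above DMSO so potency reflects increased AR and SRC-1 complex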
How it was run: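 Split-Venus PCA, AR/SRC-1 fusions, stable HEK293T; 16 h compound exposure; imaged at 488 and 635 nm; N/C ratio (488 nm channel), min 400 cells/image; positive-direction fit, DMSO baseline.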

[2] = molecular target: Androgen Receptor/SRC-1 Co-activator, AR (gene 367) (UniProt P10275); experiment: OT_AR_ARSRC1_0480: Odyssey Thera (OT) 8-hour HEK293T Protein-Complementation Assay for Androgen Receptor/SRC-1 Co-activator (AID 2283354);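 also: hits raise the complementation signal above DMSO so AC50 marks enhancers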
How it was run: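 HEK293T cells stably expressing AR and SRC-1 fused to split Venus YFP fragments via (Gly4Ser)2 linkers were read 8 h after compound dosing. Complementation was imaged at 488 and 635nm, and nuclear/cytoplasmic fluorescence ratio (488nm) was taken over ≥400 cells; gain-of-signal versus DMSO.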

[3] = molecular target: Estrogen receptor (Homo sapiens) + Estrogen receptor beta (Homo sapiens) (UniProt P03372+Q92731); experiment: OT_ER_ERaERb_1440: Odyssey Thera (OT) 24-hour HEK293T Protein-Complementation Assay for Estrogen Receptor-alpha/-beta Homodimer (AID 2283356);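 also: heteromer of ER alpha and ER beta binding domains; hits raise reporter fluorescence and both agonists and antagonists give an increase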
How it was run: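 Readout: mean fluorescence intensity in nucleus (agonists) or nucleus plus cytoplasm (antagonists), read by laser scanning cytometer after 24 h compound exposure of HEK293T cells carrying ERα/ERβ LBD fragment-complementation constructs; DMSO baseline.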

[4] = molecular target: Estrogen receptor beta (Homo sapiens) (UniProt Q92731); experiment: OT_ER_ERbERb_0480: Odyssey Thera (OT) 8-hour HEK293T Protein-Complementation Assay for Estrogen Receptor-beta/-beta Homodimer (AID 2283357);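 also: active means signal gain over DMSO baseline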
How it was run: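 Readout: increase in mean fluorescence intensity (nucleus for agonists; nucleus plus cytoplasm for antagonists) relative to DMSO, from a reporter-fragment complementation of human ER-beta LBD homodimer in HEK293T cells dosed 8 hours.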

[5] = molecular target: Nuclear receptor subfamily 1 group I member 2 (Homo sapiens) (UniProt O75469); experiment: NVS_NR_hPXR: NovaScreen (NVS) Nuclear Receptor Binding Assay for human Pregnane X Receptor (PXR) (AID 2283365);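 also: a drop in FRET signal versus DMSO baseline means the compound binds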
How it was run: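 TR-FRET signal read at 2 h in a cell-free human PXR binding format. DMSO served as negative control and baseline; activity scored as signal loss. Single-concentration duplicate screen (25 uM), then concentration-response follow-up.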

[6] = molecular target: Peroxisome proliferator-activated receptor gamma (Homo sapiens) (UniProt P37231); experiment: NVS_NR_hPPARg: NovaScreen (NVS) Nuclear Receptor Binding Assay for human Peroxisome Proliferator-activated Receptor gamma (PPARg) (AID 2283370)
How it was run: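 FP read-out, 2 h post-dose, cell-free extracted receptor protein. Signal loss vs DMSO negative control = binding activity. Single-conc duplicate HTS at 25 uM; concentration-response follow-up for actives.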

[7] = molecular target: rat Mineralocorticoid Receptor (MR), Nr3c2 (gene 25672) (UniProt P22199); experiment: NVS_NR_rMR: NovaScreen (NVS) Nuclear Receptor Binding Assay for rat Mineralocorticoid Receptor (MR) (AID 2283355)
How it was run: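 Cell-free radioligand binding to MR in adrenalectomized rat brain supernatant, scintillation counted 24 h after dosing. Loss of signal versus DMSO baseline marks displacement. Primary screen in duplicate at 25 uM; actives retested as concentration series.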

[8] = molecular target: Retinoic acid receptor alpha (Homo sapiens) (UniProt P10276); experiment: NVS_NR_hRAR_Antagonist: NovaScreen (NVS) Nuclear Receptor Binding Assay for human Retinoic Acid Alpha Receptor Antagonism (RAR) (AID 2283358)
How it was run: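 Cell-free TR-FRET binding assay on extracted receptor protein, run in antagonist mode; signal read 2 hours after chemical dosing. Loss of signal was fitted relative to DMSO baseline. Screened at 25 uM in duplicate, actives followed up in concentration series.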

[9] = molecular target: Glucocorticoid receptor (Homo sapiens) (UniProt P04150); experiment: NVS_NR_hGR: NovaScreen (NVS) Nuclear Receptor Binding Assay for human Glucocorticoid Receptor (GR) (AID 2283363);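 as to AC50: activity is loss of specific radioligand binding signal relative to DMSO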
How it was run: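 Cell-free radioligand binding with extracted receptor protein, read by filter-based scintillation counting 16 hours after dosing. Loss of specific signal versus DMSO baseline was scored. Primary screen ran in duplicate at 25 uM; actives were followed up in concentration series.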

[10] = molecular target: human Peroxisome Proliferator-activated Receptor alpha (PPARa), PPARA (gene 5465) (UniProt Q07869); experiment: NVS_NR_hPPARa: NovaScreen (NVS) Nuclear Receptor Binding Assay for human Peroxisome Proliferator-activated Receptor alpha (PPARa) (AID 2283359);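 also: activity means loss of TR-FRET signal versus DMSO baseline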
How it was run: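 Cell-free binding assay with extracted human protein, read by TR-FRET 1 h after chemical dosing. Loss of signal relative to DMSO baseline indicates binding. Primary screen used duplicate single concentration (25 uM); actives followed up in concentration series.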

[11] = molecular target: PGR (gene 5241) (UniProt P06401); experiment: NVS_NR_hPR: NovaScreen (NVS) Nuclear Receptor Binding Assay for human Progestron Receptor (PR) (AID 2283360);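 also: active means loss of bound radioligand signal versus DMSO baseline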
How it was run: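 T47D lysate; tritiated or iodinated radioligand; scintillation count at 18 h. DMSO = negative control/baseline. Primary: 25 uM, duplicate. Secondary: concentration series for actives.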

[12] = molecular target: rat Androgen Receptor (AR), Ar (gene 24208) (UniProt P15207); experiment: NVS_NR_rAR: NovaScreen (NVS) Nuclear Receptor Binding Assay for rat Androgen Receptor (AR) (AID 2283366)
How it was run: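 Cell-free radioligand binding on extracts of prostate from testosterone-pretreated rats, read by filter-based scintillation counting 18 h after dosing. Loss of bound signal fitted positively versus DMSO; primary screen in duplicate at 25 uM, actives followed up in concentration series.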

[13] = tested on: guinea pig Dopamine Transporter (DAT), gene 100714898; experiment: NVS_TR_gDAT: NovaScreen (NVS) Transporter Assay for guinea pig Dopamine Transporter (DAT) (AID 2283369);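 also: active compounds lower bound radioligand signal relative to DMSO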
How it was run: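 Cell-free striatal membrane prep (guinea pig), 2 h exposure, filtration + scintillation readout of radioligand binding. Single-point 25 uM duplicate; actives rerun singleton, top conc 50 uM.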

[14] = molecular target: human Dopamine Transporter (DAT), SLC6A3 (gene 6531) (UniProt Q01959); experiment: NVS_TR_hDAT: NovaScreen (NVS) Transporter Assay for human Dopamine Transporter (DAT) (AID 2283374);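 also: activity means loss of bound radioligand signal relative to DMSO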
How it was run: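 Cell-free radioligand binding to extracted human DAT protein, read 1 h after dosing by filter-based scintillation counting. Loss of specific binding scored against DMSO baseline; primary screen in duplicate at 25 uM, actives then run in concentration series.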

[15] = molecular target: guinea pig Sigma Receptor, Non-selective Binding, SIGMAR1 (gene 100135589) (UniProt Q60492); experiment: NVS_OR_gSIGMA_NonSelective: NovaScreen (NVS) Nuclear Receptor Binding Assay for guinea pig Sigma Receptor, Non-selective Binding (AID 2283367)
How it was run: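 Guinea pig brain membranes, cell-free radioligand binding; read 1 h after dosing by filter-based scintillation counting. Loss of signal vs DMSO baseline taken as displacement. Primary screen single concentration 25 uM in duplicate; actives retested in concentration series.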

[16] = tested on: rat Norepinephrine Transporter (NET), gene 83511; experiment: NVS_TR_rNET: NovaScreen (NVS) Transporter Assay for rat Norepinephrine Transporter (NET) (AID 2283373)
How it was run: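 Rat forebrain membranes; radioligand binding measured by filter-based scintillation counting 1 hour after dosing. Loss of specific binding versus DMSO baseline scored; primary screen in duplicate at 25 uM, actives followed up in concentration series.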

[17] = molecular target: human Thyroid Receptor Alpha (TRa), THRA (gene 7067) (UniProt P10827); experiment: NVS_NR_hTRa_Antagonist: NovaScreen (NVS) Nuclear Receptor Binding Assay for human Thyroid Receptor Alpha Antagonism (TRa) (AID 2283362);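 also: activity is loss of signal relative to DMSO baseline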
How it was run: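 AlphaLISA chemiluminescent immunoassay readout, taken 1 h post-dosing in a cell-free system with extracted protein. Activity was scored as signal loss against DMSO negative control, from duplicate single-concentration (25 uM) testing followed by concentration-response follow-up.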

[18] = molecular target: Retinoic acid receptor alpha (Homo sapiens) (UniProt P10276); experiment: NVS_NR_hRARa_Agonist: NovaScreen (NVS) Nuclear Receptor Binding Assay for human Retinoic Acid Alpha Receptor Agonism (RAR) (AID 2283361)
How it was run: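 Cell-free TR-FRET binding read-out with extracted human RARα protein, read 2 h after compound addition. Gain of signal scored against DMSO baseline. Primary screen at a single 25 uM in duplicate; actives then retested in concentration series.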

[19] = molecular target: human Adenosine Transporter (Adot), SLC29A1 (gene 2030) (UniProt Q99808); experiment: NVS_TR_hAdoT: NovaScreen (NVS) Transporter Assay for human Adenosine Transporter (Adot) (AID 2283368)
How it was run: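 U937-derived membranes, cell-free radioligand binding, filter scintillation 1 h after dosing. 25 uM duplicate screen; hits (e.g. 30% inhibition) run in concentration-response up to 50 uM; loss of signal versus DMSO.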

[20] = molecular target: human Serotonin Transporter (SERT), SLC6A4 (gene 6532) (UniProt P31645); experiment: NVS_TR_hSERT: NovaScreen (NVS) Transporter Assay for human Serotonin Transporter (SERT) (AID 2283372)
How it was run: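 Radioligand binding to native SERT in human platelet membranes, read by filter-based scintillation counting 1 h after dosing. Primary screen in duplicate at 25 uM; actives followed up in concentration series; loss of signal versus DMSO baseline.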

Measured: AC50

Chain of human Peroxisome Proliferator-activated Receptor alpha (PPARa), PPARA (gene 5465) (Q07869 whole entry, looked up): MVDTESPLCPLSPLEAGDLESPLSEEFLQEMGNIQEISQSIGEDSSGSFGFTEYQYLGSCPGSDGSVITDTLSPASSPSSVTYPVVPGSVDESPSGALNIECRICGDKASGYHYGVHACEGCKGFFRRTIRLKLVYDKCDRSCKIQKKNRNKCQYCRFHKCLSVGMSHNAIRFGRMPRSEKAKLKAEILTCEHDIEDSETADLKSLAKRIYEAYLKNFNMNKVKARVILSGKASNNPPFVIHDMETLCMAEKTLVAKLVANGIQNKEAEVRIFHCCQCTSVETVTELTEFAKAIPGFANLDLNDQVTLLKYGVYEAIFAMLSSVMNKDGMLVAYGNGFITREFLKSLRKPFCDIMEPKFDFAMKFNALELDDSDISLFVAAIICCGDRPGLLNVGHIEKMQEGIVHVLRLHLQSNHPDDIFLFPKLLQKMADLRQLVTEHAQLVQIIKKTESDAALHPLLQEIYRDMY
Chain of Androgen Receptor/SRC-1 Co-activator, AR (gene 367) (P10275 whole entry, looked up, the tested form may be a part): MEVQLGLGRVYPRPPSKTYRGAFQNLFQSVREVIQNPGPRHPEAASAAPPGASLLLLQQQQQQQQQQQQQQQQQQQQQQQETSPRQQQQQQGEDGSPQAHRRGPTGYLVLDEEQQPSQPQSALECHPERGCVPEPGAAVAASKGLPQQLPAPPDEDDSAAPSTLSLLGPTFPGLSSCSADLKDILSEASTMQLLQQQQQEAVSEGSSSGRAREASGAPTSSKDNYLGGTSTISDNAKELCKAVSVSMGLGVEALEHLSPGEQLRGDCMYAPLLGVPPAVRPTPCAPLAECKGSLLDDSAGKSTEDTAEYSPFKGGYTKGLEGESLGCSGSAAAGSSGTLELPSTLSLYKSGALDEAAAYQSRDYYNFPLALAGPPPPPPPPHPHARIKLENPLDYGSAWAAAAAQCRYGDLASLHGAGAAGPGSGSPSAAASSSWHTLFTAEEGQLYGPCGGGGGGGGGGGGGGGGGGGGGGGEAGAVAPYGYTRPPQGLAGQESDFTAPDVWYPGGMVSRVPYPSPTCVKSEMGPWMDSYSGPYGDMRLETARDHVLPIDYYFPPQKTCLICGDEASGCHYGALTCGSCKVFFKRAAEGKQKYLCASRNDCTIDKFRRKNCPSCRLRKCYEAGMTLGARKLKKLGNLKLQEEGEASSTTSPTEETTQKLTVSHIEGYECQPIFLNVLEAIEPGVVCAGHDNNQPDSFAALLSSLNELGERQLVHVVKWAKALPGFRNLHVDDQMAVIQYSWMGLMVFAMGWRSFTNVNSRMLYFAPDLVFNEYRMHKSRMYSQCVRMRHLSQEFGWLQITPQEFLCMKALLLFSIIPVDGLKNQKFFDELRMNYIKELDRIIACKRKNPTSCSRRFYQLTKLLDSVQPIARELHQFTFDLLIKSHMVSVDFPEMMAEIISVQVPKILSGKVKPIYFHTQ
Chain of rat Androgen Receptor (AR), Ar (gene 24208) (P15207 whole entry, looked up): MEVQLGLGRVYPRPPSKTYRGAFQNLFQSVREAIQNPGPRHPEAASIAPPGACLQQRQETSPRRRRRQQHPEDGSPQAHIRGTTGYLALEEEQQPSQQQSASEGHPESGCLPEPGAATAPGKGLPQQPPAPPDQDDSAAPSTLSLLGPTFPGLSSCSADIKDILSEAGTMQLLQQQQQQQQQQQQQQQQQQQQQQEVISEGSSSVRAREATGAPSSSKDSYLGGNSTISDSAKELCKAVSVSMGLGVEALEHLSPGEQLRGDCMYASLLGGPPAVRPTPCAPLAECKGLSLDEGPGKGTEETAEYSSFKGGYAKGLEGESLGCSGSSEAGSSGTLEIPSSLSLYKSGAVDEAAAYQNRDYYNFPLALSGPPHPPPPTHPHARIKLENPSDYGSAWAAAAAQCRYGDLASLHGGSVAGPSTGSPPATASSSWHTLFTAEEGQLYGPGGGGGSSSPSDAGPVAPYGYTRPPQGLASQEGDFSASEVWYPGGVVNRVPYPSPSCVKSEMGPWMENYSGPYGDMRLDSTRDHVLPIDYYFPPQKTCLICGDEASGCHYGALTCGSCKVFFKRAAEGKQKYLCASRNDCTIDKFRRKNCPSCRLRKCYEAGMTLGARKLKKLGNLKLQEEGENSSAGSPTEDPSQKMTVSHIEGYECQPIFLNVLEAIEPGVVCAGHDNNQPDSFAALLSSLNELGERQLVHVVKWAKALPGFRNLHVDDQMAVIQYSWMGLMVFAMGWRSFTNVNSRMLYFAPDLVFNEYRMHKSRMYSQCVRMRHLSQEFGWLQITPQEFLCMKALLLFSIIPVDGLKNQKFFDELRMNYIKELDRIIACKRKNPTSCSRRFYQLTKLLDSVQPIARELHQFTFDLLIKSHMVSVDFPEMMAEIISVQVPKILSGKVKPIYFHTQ
Chain of Glucocorticoid receptor (Homo sapiens) (P04150 whole entry, looked up): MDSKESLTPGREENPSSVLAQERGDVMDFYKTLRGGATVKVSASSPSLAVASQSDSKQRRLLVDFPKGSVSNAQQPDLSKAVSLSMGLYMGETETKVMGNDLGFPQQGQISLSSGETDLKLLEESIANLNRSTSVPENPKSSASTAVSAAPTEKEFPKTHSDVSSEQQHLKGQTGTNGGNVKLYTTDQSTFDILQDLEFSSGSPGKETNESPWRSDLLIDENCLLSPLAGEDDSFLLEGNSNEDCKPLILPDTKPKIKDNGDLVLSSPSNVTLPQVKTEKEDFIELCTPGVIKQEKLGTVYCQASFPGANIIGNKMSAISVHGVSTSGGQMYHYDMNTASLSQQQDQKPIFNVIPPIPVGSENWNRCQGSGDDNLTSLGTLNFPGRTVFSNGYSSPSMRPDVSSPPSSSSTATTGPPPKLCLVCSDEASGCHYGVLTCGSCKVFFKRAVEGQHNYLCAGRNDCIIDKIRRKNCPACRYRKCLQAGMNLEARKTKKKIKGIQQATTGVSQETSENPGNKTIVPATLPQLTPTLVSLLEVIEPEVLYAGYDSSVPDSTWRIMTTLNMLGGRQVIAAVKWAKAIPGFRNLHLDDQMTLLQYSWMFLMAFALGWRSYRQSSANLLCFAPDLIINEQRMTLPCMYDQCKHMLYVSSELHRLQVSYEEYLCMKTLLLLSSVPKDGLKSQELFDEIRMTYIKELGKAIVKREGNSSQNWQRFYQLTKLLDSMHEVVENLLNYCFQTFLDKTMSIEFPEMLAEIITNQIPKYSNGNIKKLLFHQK
Chain of Peroxisome proliferator-activated receptor gamma (Homo sapiens) (P37231 whole entry, looked up): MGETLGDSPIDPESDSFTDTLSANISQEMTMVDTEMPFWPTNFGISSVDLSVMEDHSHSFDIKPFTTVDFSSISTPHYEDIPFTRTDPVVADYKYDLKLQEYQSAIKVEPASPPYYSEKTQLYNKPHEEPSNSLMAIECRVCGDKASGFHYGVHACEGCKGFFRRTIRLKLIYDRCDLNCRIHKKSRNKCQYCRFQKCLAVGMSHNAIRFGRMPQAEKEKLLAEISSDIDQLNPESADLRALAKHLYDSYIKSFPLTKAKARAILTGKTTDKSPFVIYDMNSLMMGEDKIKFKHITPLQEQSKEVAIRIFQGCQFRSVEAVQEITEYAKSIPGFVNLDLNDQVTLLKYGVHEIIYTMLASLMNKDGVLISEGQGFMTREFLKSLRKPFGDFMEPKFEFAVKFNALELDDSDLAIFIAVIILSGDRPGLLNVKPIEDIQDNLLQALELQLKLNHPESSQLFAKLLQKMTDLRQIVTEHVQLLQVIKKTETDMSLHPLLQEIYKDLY
Chain of Estrogen receptor beta (Homo sapiens) (Q92731 whole entry, looked up, the tested form may be a part): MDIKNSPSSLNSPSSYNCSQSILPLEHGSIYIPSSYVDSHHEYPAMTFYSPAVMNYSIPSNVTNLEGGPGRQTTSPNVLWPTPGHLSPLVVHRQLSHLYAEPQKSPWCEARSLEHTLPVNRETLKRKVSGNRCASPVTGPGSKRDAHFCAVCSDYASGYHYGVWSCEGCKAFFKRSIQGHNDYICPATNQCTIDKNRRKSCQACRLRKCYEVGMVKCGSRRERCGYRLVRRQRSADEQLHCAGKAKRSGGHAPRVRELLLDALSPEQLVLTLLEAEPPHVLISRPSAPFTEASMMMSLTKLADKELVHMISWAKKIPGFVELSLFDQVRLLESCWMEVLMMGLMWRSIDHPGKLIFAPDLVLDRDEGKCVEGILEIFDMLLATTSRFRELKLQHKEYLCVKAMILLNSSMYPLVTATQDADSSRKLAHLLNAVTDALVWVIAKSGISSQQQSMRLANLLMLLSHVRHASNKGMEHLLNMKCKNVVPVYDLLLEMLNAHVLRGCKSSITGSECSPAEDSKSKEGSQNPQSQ
Chain of human Dopamine Transporter (DAT), SLC6A3 (gene 6531) (Q01959 whole entry, looked up): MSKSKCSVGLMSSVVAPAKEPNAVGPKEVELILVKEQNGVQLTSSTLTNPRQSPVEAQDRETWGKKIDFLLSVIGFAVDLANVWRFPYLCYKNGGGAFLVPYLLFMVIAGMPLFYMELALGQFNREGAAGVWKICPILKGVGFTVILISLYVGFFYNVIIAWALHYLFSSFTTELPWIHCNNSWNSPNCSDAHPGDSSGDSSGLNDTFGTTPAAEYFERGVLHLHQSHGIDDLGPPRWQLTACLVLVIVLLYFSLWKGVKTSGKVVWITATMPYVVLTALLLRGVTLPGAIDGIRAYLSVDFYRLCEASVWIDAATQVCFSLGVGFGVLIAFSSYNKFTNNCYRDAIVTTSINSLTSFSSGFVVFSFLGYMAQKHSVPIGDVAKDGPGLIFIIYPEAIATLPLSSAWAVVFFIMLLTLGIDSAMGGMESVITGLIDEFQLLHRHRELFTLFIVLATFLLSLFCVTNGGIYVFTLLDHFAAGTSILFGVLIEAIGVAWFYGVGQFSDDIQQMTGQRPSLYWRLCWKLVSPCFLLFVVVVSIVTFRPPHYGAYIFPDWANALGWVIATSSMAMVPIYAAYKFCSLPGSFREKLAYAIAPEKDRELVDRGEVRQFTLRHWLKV
Chain of guinea pig Sigma Receptor, Non-selective Binding, SIGMAR1 (gene 100135589) (Q60492 whole entry, looked up): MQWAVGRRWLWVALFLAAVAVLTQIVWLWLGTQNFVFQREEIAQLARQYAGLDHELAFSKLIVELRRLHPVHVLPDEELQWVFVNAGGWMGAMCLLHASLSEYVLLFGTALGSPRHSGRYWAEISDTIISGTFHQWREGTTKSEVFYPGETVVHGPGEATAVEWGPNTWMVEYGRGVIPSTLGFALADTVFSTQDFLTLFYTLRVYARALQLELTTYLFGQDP

C[C@H]1CCCC(=O)CCC/C=C/c2cc(O)cc(O)c2C(=O)O1
active: [3] 0.24 µM | [4] 84.5 nM | [5] 0.969 µM | [6] 2.15 µM
inactive: [1] | [2]

O=C(OC1CCCCC1)c1ccccc1C(=O)OC1CCCCC1
inactive: [7] | [6]

c1cc[c]([Hg][c]2ccccc2)cc1
inactive: [3]
active: [1] 41.9 µM | [2] 32.2 µM

CCC1(c2ccc(N)cc2)CCC(=O)NC1=O (configuration not stated)
inactive: [1] | [2]

COc1ccc(C=O)cc1OC
inactive: [3] | [4]

CC(C)(c1ccc(OCC2CO2)cc1)c1ccc(OCC2CO2)cc1 (configuration not stated)
inactive: [2] | [4] | [8] | [9] | [6]
active: [1] 79.1 µM

CC(C)c1cccc(C(C)C)c1O
inactive: [1] | [2] | [3] | [4]

COP(=O)(OC)O/C(=C\Cl)c1cc(Cl)c(Cl)cc1Cl
active: [1] 67.5 µM | [5] 25 µM
inactive: [2] | [10] | [6]

CC(C)(C)CC(C)(C)c1ccc(O)cc1
inactive: [7] | [12] | [13]
active: [4] 817 nM and 676 nM and 702 nM | [11] 10.8 µM | [9] 4.67 µM and 15.9 µM and 7.33 µM | [14] 15.1 µM

COP(=S)(OC)Oc1ccc(Sc2ccc(OP(=S)(OC)OC)cc2)cc1
active: [3] 48.4 µM | [10] 12.7 µM | [12] 16.1 µM | [6] 0.13 µM
inactive: [1] | [2] | [4] | [12] | [6]

O=[N+]([O-])c1ccc(O)c([N+](=O)[O-])c1
inactive: [1] | [2] | [3] | [12] | [6]

C=CCc1ccc(OC)cc1
inactive: [2] | [4] | [10]

O=c1[nH]c(=O)[nH]c(=O)[nH]1
inactive: [1] | [2] | [4]

CCC(=O)C(CC(C)N(C)C)(c1ccccc1)c1ccccc1 (configuration not stated)
inactive: [1] | [3] | [4]
active: [15] 2.1 µM | [16] 11.3 µM

O=C1C2(Cl)C3(Cl)C4(Cl)C(Cl)(Cl)C5(Cl)C3(Cl)C1(Cl)C5(Cl)C24Cl (configuration not stated)
inactive: [10] | [17] | [5] | [12] | [6]
active: [1] 19.2 µM and 46.6 µM and 26 µM | [2] 28.5 µM and 76.6 µM and 31.5 µM | [9] 841 nM and 992 nM and 186 nM

ClC1(Cl)C2(Cl)C3(Cl)C4(Cl)C(Cl)(Cl)C5(Cl)C3(Cl)C1(Cl)C5(Cl)C24Cl (configuration not stated)
inactive: [1] | [2] | [18] | [6]

C=CC(=O)OCCCCCC(C)C
inactive: [1] | [2] | [3] | [4]

CCN1CCC2(CC1)COc1cc3c(cc12)N(C(=O)c1ccc(-c2ccc(-c4nnc(C)o4)cc2C)cc1)CC3
inactive: [3] | [4] | [12] | [20] | [16]
active: [1] 7.04 µM | [2] 11.7 µM | [15] 3.01 µM | [19] 1.11 µM | [13] 7.47 µM | [14] 6.34 µM

CC12CC1(C)C(=O)N(c1cc(Cl)cc(Cl)c1)C2=O (configuration not stated)
inactive: [1] | [2] | [4] | [5] | [12]

COP(=O)(OC)OC
inactive: [1]

Cc1ccc2ccccc2c1C
inactive: [1] | [2] | [3] | [4]

Cc1ccccc1C(=O)Nc1cccc(OC(C)C)c1
active: [5] 7.03 µM
inactive: [1] | [2] | [3] | [6]

CCOP(=S)(OCC)Oc1nc(Cl)c(Cl)cc1Cl
active: [2] 78.9 µM | [3] 61.5 µM | [4] 58900 nM
inactive: [5] | [6]

CCOC(=O)Nc1cccc(OC(=O)Nc2ccccc2)c1
inactive: [3] | [4]

Cl/C=C\C[N+]12CN3CN(CN(C3)C1)C2
inactive: [4]
active: [1] 76.6 µM | [2] 91.5 µM | [3] 11.6 µM

CC(=O)[O][Hg][c]1ccccc1
active: [1] 1.86 µM | [2] 3.4 µM | [5] 5.37 µM | [19] 11.8 µM | [14] 12.4 µM
inactive: [3] | [4]

Source: PubChem BioAssay (EPA / NIEHS)
